Assay in all cases: log2 ratio of Biotin-Ahx-Ub-VS probe labelling (fragment/DMSO); higher = less target engagement (more negative = stronger competition), active = hit call of the paper (q ≤ 0.05, log2 ratio ≤ -1)
What all share (conditions): compound concentration: 200 uM; treatment time: 3 h

The target of one assay is T1, OTUD6B (UniProt Q8N6M0).
T1 sequence (whole entry): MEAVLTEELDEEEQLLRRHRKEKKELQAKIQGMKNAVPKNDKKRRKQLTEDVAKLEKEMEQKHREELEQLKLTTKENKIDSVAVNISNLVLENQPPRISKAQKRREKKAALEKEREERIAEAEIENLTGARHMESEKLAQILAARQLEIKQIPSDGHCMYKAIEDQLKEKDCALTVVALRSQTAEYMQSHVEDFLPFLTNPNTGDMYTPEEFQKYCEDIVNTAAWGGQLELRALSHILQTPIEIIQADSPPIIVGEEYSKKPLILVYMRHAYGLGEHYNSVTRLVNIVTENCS
A digest of the protocol: (§1)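 HEK293T lysate, 495 µg per sample in Tris/CHAPS/IGEPAL buffer with protease inhibitors, was treated in triplicate with fragment at 200 µM or vehicle for 3 h and then with Biotin-Ahx-Ub-VS at 0.5 µM final for 1 h. Labelled DUBs were NeutrAvidin-enriched, digested with LysC and trypsin, and run by diaPASEF LC-MS/MS. Spectronaut label-free quantities were global-median-normalised, and values are average log2 fragment/vehicle ratios by unpaired t-test on proteins with ≥2 unique peptides.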

For the next assay, the target named is T2, OTUD7B (UniProt Q6GQQ9).
T2 sequence (whole entry): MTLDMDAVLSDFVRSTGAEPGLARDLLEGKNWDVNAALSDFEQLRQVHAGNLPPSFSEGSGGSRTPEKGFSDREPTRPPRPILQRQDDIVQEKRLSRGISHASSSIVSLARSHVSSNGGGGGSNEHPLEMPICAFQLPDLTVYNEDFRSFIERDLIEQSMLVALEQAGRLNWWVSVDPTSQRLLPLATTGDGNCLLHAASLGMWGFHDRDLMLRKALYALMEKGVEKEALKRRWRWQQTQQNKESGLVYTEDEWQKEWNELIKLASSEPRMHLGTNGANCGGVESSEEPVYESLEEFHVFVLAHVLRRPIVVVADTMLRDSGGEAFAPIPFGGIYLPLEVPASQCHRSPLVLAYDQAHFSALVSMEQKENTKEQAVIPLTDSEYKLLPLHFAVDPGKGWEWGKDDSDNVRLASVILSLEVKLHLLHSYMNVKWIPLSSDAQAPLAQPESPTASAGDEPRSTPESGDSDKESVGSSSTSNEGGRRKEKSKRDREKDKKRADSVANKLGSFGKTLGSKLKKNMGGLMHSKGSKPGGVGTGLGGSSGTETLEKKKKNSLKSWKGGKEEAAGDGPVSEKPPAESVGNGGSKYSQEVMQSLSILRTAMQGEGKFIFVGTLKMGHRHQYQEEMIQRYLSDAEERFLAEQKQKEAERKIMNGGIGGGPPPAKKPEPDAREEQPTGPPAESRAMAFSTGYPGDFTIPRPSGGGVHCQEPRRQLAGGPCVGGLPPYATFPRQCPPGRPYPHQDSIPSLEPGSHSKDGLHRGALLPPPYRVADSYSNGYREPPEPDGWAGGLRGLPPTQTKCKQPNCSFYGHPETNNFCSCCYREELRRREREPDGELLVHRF
Put shortly:
as §1

For a further assay, the target named is PRPF8 (UniProt Q6P2Q9). A digest of the protocol:
as §1

The target of a further assay is T3, PSMD7 (UniProt P51665).
T3 sequence (whole entry): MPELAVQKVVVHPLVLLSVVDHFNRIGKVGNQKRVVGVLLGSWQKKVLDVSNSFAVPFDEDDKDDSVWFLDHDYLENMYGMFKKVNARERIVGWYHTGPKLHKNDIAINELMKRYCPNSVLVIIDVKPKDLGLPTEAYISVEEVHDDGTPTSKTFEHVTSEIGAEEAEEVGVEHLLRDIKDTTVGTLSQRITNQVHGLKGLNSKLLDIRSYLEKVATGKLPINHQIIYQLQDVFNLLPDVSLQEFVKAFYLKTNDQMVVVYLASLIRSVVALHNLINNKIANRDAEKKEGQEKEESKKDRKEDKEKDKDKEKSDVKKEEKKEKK
A digest of the protocol:
as §1

In the next assay the target is UCHL1 (UniProt P09936). Put shortly:
as §1

A further assay has as its target T4, UCHL3 (UniProt P15374).
T4 sequence (whole entry): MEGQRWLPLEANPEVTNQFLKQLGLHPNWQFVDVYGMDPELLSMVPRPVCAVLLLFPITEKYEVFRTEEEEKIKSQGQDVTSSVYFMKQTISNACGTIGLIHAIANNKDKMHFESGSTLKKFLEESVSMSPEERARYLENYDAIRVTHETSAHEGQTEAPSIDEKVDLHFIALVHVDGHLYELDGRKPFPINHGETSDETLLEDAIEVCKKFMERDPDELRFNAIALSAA
A digest of the protocol: as §1

A further assay addresses T5, UCHL5 (UniProt Q9Y5K5).
T5 sequence (whole entry): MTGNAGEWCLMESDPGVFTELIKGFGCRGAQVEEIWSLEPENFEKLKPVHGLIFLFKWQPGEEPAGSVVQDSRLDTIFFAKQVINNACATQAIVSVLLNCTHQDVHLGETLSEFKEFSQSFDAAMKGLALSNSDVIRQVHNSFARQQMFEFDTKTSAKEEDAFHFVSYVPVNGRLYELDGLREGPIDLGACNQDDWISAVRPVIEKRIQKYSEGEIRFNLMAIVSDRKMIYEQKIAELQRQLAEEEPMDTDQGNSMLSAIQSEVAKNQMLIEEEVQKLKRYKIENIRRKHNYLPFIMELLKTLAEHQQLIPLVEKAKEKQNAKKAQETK
A digest of the protocol: as §1

The target in the next assay is USP10 (UniProt Q14694). Put shortly: as §1
Another assay addresses T6, USP15 (UniProt Q9Y4E8).
T6 sequence (whole entry): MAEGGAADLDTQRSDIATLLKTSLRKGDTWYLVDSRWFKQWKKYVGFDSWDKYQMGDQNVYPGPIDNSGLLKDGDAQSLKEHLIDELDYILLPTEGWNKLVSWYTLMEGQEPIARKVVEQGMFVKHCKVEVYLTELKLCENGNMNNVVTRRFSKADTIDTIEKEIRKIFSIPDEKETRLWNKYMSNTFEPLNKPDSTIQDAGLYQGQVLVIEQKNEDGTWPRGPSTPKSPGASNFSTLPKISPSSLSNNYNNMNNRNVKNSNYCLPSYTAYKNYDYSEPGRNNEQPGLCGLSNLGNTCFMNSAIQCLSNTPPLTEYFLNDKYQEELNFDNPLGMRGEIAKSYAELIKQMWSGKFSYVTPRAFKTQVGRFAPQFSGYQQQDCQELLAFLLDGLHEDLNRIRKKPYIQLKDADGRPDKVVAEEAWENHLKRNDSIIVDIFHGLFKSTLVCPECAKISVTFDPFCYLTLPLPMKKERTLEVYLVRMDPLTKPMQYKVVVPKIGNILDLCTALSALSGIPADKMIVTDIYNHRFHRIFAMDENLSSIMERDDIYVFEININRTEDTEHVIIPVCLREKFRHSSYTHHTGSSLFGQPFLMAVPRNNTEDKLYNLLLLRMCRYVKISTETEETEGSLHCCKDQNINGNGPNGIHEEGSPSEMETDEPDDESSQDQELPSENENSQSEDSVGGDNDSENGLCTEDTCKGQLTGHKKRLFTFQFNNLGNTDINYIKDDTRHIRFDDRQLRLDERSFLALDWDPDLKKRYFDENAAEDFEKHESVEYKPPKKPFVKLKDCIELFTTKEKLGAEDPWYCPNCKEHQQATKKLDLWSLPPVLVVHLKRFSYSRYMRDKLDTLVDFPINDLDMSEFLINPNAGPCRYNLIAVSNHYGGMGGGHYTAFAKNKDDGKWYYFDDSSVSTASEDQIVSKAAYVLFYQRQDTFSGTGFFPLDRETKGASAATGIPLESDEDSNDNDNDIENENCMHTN
Put shortly:
as §1

For the next assay, the target named is USP16 (UniProt Q9Y5T5). Put shortly:
as §1

Each structure is given as a SMILES string. Unmarked numbers belong to inactive results.

Sequence of USP16 (Q9Y5T5 whole entry, looked up): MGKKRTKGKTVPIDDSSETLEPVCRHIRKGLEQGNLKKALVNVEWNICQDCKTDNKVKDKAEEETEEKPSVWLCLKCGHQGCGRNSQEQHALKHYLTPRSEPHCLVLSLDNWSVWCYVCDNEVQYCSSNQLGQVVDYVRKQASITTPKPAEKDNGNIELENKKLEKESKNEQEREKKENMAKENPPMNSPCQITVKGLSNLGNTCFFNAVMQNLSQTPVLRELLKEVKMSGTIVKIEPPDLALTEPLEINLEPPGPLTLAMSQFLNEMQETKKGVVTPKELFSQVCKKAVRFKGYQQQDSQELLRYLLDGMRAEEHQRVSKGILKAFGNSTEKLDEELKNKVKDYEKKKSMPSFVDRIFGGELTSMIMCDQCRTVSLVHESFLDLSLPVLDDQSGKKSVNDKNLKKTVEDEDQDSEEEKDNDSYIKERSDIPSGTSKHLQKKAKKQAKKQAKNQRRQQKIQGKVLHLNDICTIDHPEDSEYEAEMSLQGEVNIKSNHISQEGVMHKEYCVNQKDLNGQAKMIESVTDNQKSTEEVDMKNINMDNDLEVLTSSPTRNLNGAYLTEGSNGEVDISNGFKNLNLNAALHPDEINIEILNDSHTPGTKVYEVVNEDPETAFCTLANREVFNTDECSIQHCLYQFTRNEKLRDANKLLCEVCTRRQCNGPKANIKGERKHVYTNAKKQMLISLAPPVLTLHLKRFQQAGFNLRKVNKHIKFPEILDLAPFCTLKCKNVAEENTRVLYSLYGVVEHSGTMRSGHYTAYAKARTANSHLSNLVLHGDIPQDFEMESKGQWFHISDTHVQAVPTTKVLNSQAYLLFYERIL
Sequence of UCHL1 (P09936 whole entry, looked up): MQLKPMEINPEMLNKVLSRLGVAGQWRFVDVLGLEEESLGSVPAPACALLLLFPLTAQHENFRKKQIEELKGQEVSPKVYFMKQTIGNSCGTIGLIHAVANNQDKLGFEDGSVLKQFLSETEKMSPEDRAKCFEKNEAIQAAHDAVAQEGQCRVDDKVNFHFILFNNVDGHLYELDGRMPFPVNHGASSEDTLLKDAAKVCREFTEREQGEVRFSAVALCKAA
Sequence of USP10 (Q14694 whole entry): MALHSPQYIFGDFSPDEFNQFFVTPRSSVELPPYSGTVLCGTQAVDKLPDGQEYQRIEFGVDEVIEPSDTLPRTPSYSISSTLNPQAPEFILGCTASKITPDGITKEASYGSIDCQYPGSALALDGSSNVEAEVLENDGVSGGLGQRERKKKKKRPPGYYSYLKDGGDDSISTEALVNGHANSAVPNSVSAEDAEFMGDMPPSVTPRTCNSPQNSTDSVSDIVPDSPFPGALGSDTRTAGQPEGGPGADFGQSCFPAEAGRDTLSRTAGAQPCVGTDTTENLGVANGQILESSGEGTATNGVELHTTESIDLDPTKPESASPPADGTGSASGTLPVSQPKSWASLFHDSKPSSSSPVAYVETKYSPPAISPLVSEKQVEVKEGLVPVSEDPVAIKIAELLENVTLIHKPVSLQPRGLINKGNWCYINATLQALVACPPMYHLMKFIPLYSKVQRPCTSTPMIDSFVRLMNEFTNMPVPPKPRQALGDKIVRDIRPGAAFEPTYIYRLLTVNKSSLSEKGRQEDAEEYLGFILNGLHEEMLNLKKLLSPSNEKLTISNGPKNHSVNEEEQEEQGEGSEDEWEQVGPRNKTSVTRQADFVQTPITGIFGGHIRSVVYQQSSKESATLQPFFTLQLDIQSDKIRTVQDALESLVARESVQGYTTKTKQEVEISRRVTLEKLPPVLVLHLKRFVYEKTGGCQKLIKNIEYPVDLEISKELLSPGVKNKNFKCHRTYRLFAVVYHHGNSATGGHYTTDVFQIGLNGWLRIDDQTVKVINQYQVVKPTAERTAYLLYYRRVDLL

Regarding `O=C(CCl)NCc1cccc(F)c1`, the “log2 ratio of Biotin-Ahx-Ub-VS probe labelling” value with OTUD6B is -0.0396; with OTUD7B, -0.597; with PRPF8, -0.208; with PSMD7, -0.138; in the assay with UCHL1 it was -1.24 (active); in the assay with UCHL3, 0.227. Further, the “log2 ratio of Biotin-Ahx-Ub-VS probe labelling” value was -0.0221 with UCHL5, -0.156 with USP10, -0.273 with USP15 and -0.133 with USP16.
